The supplement of paper PMC9135407
“And” between values parts separate entries of the source, which are not always exact repeats. Equal entries are not always repeated. Structures can show the parent of a compound that is named as a salt. Out of some 5,800 compounds screened, about 620 (11%) showed activity. The entries come from a sample that favours actives as a whole. A number with no mark means an inactive call.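 Rule for the calls: active = score above a cut-off or among the top three wells of a plate; in these data no inactive exceeds 0.85.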

System: primary human hepatic stellate cells (donor 1)
Assay: scaled lipid accumulation score (0 = DMSO-like, 1 = nortriptyline-like); higher = stronger HSC inactivation (lipid re-accumulation), active = hit call of the paper
Details: 48 h
[1] = library stock concentration: 3.33 mM
[2] = library stock concentration: 10 mM
[3] = library stock concentration: 1 mM
[4] = library stock concentration: 80 uM
[5] = library stock concentration: 400 uM
[6] = library stock concentration: 2 mM

How did the “scaled lipid accumulation score” value [1] turn out when C[C@@]12C[C@@]3(O)O[C@@H](O1)[C@]1(COC(=O)c4ccccc4)[C@H]3C[C@@]12O[C@@H]1O[C@H](CO)[C@@H](O)[C@H](O)[C@H]1O [Paeoniflorin] was run?
The value was no more than 0.

And the “scaled lipid accumulation score” value [2]?
Its value is no more than 0.

With COCc1c(C(C)C)nc(C(C)C)c(/C=C/[C@@H](O)C[C@@H](O)CC(=O)O)c1-c1ccc(F)cc1 [Cerivastatin] as the compound, how does the “scaled lipid accumulation score” value (library stock concentration: 4.4 mM) read?
Its value is 0.228.

For COCc1c(C(C)C)nc(C(C)C)c(/C=C/[C@@H](O)C[C@@H](O)CC(=O)O)c1-c1ccc(F)cc1, which “scaled lipid accumulation score” value [2] is on record?
Its value is 0.271.

With CCCOc1ccc(Br)cc1-c1cc(-c2ccc(Cl)cc2)[nH]c1-c1ccncc1 as the compound, how does the “scaled lipid accumulation score” value [2] read?
Its value is 0.006.

With O=C1NC(=O)c2cc(Nc3ccccc3)c(Nc3ccccc3)cc21 as the compound, how does the “scaled lipid accumulation score” value [2] read?
Its value is 0.353 and 0.003.

Which results are given for Cc1cccc(-c2nn3c(c2-c2ccnc4ccc(C(N)=O)cc24)CCC3)n1?
scaled lipid accumulation score [1]: 0.006; scaled lipid accumulation score [2]: ≤ 0

Which “scaled lipid accumulation score” value [3] does the source give for O=C(O)CCC/C=C\C[C@@H]1C(=O)C[C@@H](O)[C@@H]1/C=C/[C@@H](O)CC1CCCCC1 [8-iso-16-cyclohexyl-tetranor Prostaglandin E2] here?
The value was no more than 0.

With O=C(c1cc(Cc2n[nH]c(=O)c3ccccc23)ccc1F)N1CCN(C(=O)C2CC2)CC1 as the compound, how does the “scaled lipid accumulation score” value [1] read?
The value was no more than 0.

And the “scaled lipid accumulation score” value [2]?
The value was no more than 0.

With CN1CCCC(n2nc(Cc3ccc(Cl)cc3)c3ccccc3c2=O)CC1 (stereo unspecified) as the compound, how does the “scaled lipid accumulation score” value [2] read?
The value was 1.21 (active).

With CN1CCCC(n2nc(Cc3ccc(Cl)cc3)c3ccccc3c2=O)CC1 (stereo unspecified) [Azelastine HCl] as the compound, how does the “scaled lipid accumulation score” value [1] read?
The value was 0.604.

How did the “scaled lipid accumulation score” value [4] turn out when O=C(c1cc(Cc2n[nH]c(=O)c3ccccc23)ccc1F)N1CCN(C(=O)C2CC2)CC1 [Olaparib] was run?
Its value is no more than -0.0005.

What about the “scaled lipid accumulation score” value [5] of the same compound?
The value was no more than -0.0045.

And the “scaled lipid accumulation score” value [6]?
Its value is no more than -0.0045.

What about the “scaled lipid accumulation score” value [2] of the same compound?
Its value is no more than -0.0045.

For CN1CCCC(n2nc(Cc3ccc(Cl)cc3)c3ccccc3c2=O)CC1.Cl (stereo unspecified) [Azelastine hydrochloride], which “scaled lipid accumulation score” value (library stock concentration: 4.8 mM) is on record?
The value was 0.978 (active).

And the “scaled lipid accumulation score” value [2]?
Its value is 0.992 (active).

How did the “scaled lipid accumulation score” value [2] turn out when CN1CCCC(n2nc(Cc3ccc(Cl)cc3)c3ccccc3c2=O)CC1.Cl (stereo unspecified) [Azelastine HCl] was run?
The value was 1.09 (active).

With COC1CCN(C(=O)c2cc(Cc3n[nH]c(=O)c4ccccc34)ccc2F)CC1 as the compound, how does the “scaled lipid accumulation score” value [1] read?
Its value is no more than 0.

And the “scaled lipid accumulation score” value [2]?
Its value is no more than -0.001.

Which “scaled lipid accumulation score” value [2] does the source give for NC(C(=O)O)c1ccc(C(=O)O)c(C(=O)O)c1 (racemic) here?
The value was no more than -0.006.

How did the “scaled lipid accumulation score” value [2] turn out when C[C@@H]1CN(c2c(F)c(F)c3c(=O)c(C(=O)O)cn(C4CC4)c3c2F)C[C@H](C)N1 was run?
The value was no more than 0.

With N=C(NO)NCC[C@H](N)C(=O)O as the compound, how does the “scaled lipid accumulation score” value [3] read?
Its value is no more than 0.

CC(=O)Oc1cccc(O)c1 [Resorcinol monoacetate] was tested. Which “scaled lipid accumulation score” value [2] did it give?
The value was 0.063.

And the “scaled lipid accumulation score” value (library stock concentration: 13.1 mM)?
Its value is no more than 0.

For CCCCCCCC/C=C\C/C=C\C/C=C\CCCC(=O)NCCO [5(Z),8(Z),11(Z)-Eicosatrienoic Acid Ethanolamide], which “scaled lipid accumulation score” value [3] is on record?
Its value is 0.015.

For CCCCCCCC/C=C\C/C=C\C/C=C\CCCC(=O)NCCO [Mead ethanolamide], which “scaled lipid accumulation score” value [3] is on record?
The value was 0.017.

With CCCCCCCCCCCCCCCC(=O)O[C@H](CC(=O)O)C[N+](C)(C)C as the compound, how does the “scaled lipid accumulation score” value [2] read?
The value was 0.027.

How did the “scaled lipid accumulation score” value [4] turn out when CCCOc1ccc(C=C2SC(=O)NC2=O)cc1 was run?
The value was no more than -0.001.

What about the “scaled lipid accumulation score” value [5] of the same compound?
Its value is no more than -0.001.

And the “scaled lipid accumulation score” value [6]?
The value was no more than -0.001.

What about the “scaled lipid accumulation score” value [2] of the same compound?
Its value is no more than -0.001.

For OCC(O)CCO/N=C1\C(c2c(O)[nH]c3ccccc23)=Nc2ccccc21 (stereo unspecified) [Indirubin Derivative E804], which “scaled lipid accumulation score” value [1] is on record?
The value was no more than 0.

With Fc1ccc([C@@H]2CCNC[C@H]2COc2ccc3c(c2)OCO3)cc1 [Paroxetine hydrochloride hemihydrate (MW = 374.83)] as the compound, how does the “scaled lipid accumulation score” value [2] read?
The value was 0.836.

With Fc1ccc([C@@H]2CCNC[C@H]2COc2ccc3c(c2)OCO3)cc1 [Paroxetine hydrochloride] as the compound, how does the “scaled lipid accumulation score” value [2] read?
The value was 0.808.

How did the “scaled lipid accumulation score” value [1] turn out when Cl.Fc1ccc([C@@H]2CCNC[C@H]2COc2ccc3c(c2)OCO3)cc1 [Paroxetine HCl] was run?
Its value is 0.491 (active).

Which “scaled lipid accumulation score” value [2] does the source give for c1ccc(N2CCN(CCCOc3ccc4c(c3)OCO4)CC2)cc1 [BP 554 maleate] here?
Its value is no more than 0.

Which “scaled lipid accumulation score” value [2] does the source give for Fc1ccc([C@@H]2CCNC[C@H]2COc2ccc3c(c2)OCO3)cc1 [Paroxetine HCl] [listing 1 of 2 here] here?
Its value is 0.355.

Fc1ccc([C@@H]2CCNC[C@H]2COc2ccc3c(c2)OCO3)cc1 [Paroxetine] was tested. Which “scaled lipid accumulation score” value [2] did it give?
Its value is 0.634.

How did the “scaled lipid accumulation score” value (library stock concentration: 6.1 mM) turn out when Fc1ccc([C@@H]2CCNC[C@H]2COc2ccc3c(c2)OCO3)cc1 [Paroxetine HCl] [listing 2 of 2 here] was run?
Its value is 1.01 (active).

With Cl.Fc1ccc([C@@H]2CCNC[C@H]2COc2ccc3c(c2)OCO3)cc1 [Paroxetine Hydrochloride] as the compound, how does the “scaled lipid accumulation score” value read?
Its value is 1.22 (active).

How did the “scaled lipid accumulation score” value [1] turn out when COc1cc(F)c(C(C)C)cc1-c1ccc(C(F)(F)F)cc1CN1C(=O)O[C@H](c2cc(C(F)(F)F)cc(C(F)(F)F)c2)[C@@H]1C [Anacetrapib (MK-0859)] was run?
Its value is no more than 0.

What about the “scaled lipid accumulation score” value [2] of the same compound?
The value was no more than 0.

With C=C1C[C@@H](O)[C@H](/C=C/[C@@H](O)CCCCC)[C@H]1C/C=C\CCCC(=O)O [9-deoxy-9-methylene Prostaglandin E2] as the compound, how does the “scaled lipid accumulation score” value [3] read?
Its value is 0.01.
